# Screening data from PubChem BioAssay.
# HT1080-NT tox: kills 2HG-producing HT-1080-NT fibrosarcoma cells; HT-1080-NT fibrosarcoma viability, CellTiter-Glo ATP luminescence, 48 h; Potency, µM (titrated, usually from 46.1 µM), hits mostly cytotoxic; actives 1.6% (n = 360,000);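 also: NT is the 2HG producing partner of a matched IDH1 knockdown line; nearly all actives have a fitted effect of over 55% in size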
#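 Fibrosarcoma NT cells, 750 per well in 5% FBS RPMI, were exposed to compound for 48 hours. Viability: CellTiter-Glo luminescence.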
# TDP1 cell noCPT: qHTS for Inhibitors of human tyrosyl-DNA phosphodiesterase 1 (TDP1): qHTS in cells in absence of CPT | DT40 Tdp1-/- hTDP1 cells, no CPT, ATP luminescence, 48 h | Potency, µM (top dose mostly 46.2 µM), most hits filed as inhibitors | actives 15% (n = 420,000) | AID 686978, 2013; also: nearly all actives have a fitted effect of over 55% in size
#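 Compound effects on proliferation are scored in DT40 Tdp1-/-;hTDP1 cells in the absence of CPT. ATP levels (CellTiter-Glo luminescence) are recorded after a ≥48 hr, 37 °C incubation.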
# IL1B secr inh: inhibitors of inflammasome signaling (IL-1 beta secretion); AID 743279; actives 4.7% (n = 360,000); THP-1 LPS/ATP IL-1B secretion, AlphaLISA, 16 h; stronger effect = lower value; activity change, % at 57.5 µM; in the data active = activity change below about -50%; inconclusive = mostly about -30% to -49%
#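 THP-1 cells pretreated 1 hr with compounds (up to 57.5 uM final), then stimulated with LPS (250 ng/mL final) plus ATP (1.25 mM final); secreted IL-1B measured by AlphaLISA after 16 hr, decreased signal indicating inhibition.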
# HT1080 IDH1KD tx: toxicity to HT-1080 IDH1 knockdown cells (counter line). HT-1080 IDH1 knockdown viability, ATP luminescence, 48 h. Potency, µM (top dose mostly 46.1 µM), hits mostly cytotoxic. actives 2% (n = 360,000). AID 686971
#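 After a 2 h attachment period, IDH1KD HT-1080 cells took pin-transferred compound for 48 h at 37 °C; ATP-based luminescence after 10 min room-temperature reagent incubation reported viability.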
# 12-LOX inh: blocks human arachidonate 12S-lipoxygenase | P18054 | purified 12hLO, xylenol orange hydroperoxide absorbance | Potency, µM (titrated, usually from 108 µM), most hits filed as inhibitors | actives 1.1% (n = 580,000) | AID 1671190
# Target sequence (P18054 whole entry, looked up): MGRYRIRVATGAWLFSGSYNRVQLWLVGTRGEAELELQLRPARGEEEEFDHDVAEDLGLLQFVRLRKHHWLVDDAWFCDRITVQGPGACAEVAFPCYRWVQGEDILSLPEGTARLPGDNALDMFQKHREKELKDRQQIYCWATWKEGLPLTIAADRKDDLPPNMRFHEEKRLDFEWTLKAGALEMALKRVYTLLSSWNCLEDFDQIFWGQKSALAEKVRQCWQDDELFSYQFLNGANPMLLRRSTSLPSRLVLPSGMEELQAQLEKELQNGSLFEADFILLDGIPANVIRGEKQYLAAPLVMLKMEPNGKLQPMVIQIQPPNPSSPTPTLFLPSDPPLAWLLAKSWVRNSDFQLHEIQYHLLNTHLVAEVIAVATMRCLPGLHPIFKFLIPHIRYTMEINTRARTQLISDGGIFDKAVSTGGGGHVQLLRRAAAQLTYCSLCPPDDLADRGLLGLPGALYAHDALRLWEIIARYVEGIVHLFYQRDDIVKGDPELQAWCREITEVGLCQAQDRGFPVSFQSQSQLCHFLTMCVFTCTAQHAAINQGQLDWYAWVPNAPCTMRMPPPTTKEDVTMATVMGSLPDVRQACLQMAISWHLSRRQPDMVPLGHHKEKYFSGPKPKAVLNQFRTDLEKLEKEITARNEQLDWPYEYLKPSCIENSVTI
#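 Purified human 12hLO (150 nM final) in 25 mM Hepes, 0.01% Triton X-100, pH 7.0 was preincubated 15 min at room temperature with compound. Then 40 uM arachidonic acid was added, 30 min. Hydroperoxide was read by Fe-XO absorbance ratio 573/405 nm.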
# TDP1 cell CPT: DT40-hTDP1 cell growth loss with CPT | Potency, µM (titrated, usually from 46.2 µM), hits mostly inhibitors | chicken DT40 Tdp1-/-;hTDP1 cells + 20 nM CPT, ATP luminescence, 48 h | actives 12% (n = 420,000); also: nearly all actives have a fitted effect of over 55% in size
#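 Chicken DT40 Tdp1-/- cells complemented with human TDP1, 400 cells/well, exposed to compounds plus 20 nM camptothecin for at least 48 h at 37 C; viability read as ATP content by CellTiter-Glo luminescence.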
# Numbers stand for hits; 0 = inactive; ? = inconclusive; - = not tested or not shown; [ ] = dose if it differs, or a comment. Shown is part of a subset that was picked to be rich in hits. Unless noted, calls follow the shape of the dose curve; as a rule, active = well fitted curve in the direction sought with a large enough effect; inconclusive = small, poorly fitted or top-dose-only effect, or another doubt; inactive = no such curve, though single readings can be large; an effect the other way counts as inactive or inconclusive.
SMILES,HT1080-NT tox,TDP1 cell noCPT,IL1B secr inh,HT1080 IDH1KD tx,12-LOX inh,TDP1 cell CPT
COc1ccc2cc3cc(C(=O)NC4CC4)sc3nc2c1,0,18µM,0,0,0,23µM
Cc1ccc(NC(=O)CN(C)CC(=O)Nc2ccc(N3CCOCC3)cc2)cc1F,0,?,0,0,?,0
Cc1ccc(OCC(=O)OCC(=O)Nc2ccc3c(c2)OCO3)cc1C,0,0,0,0,0,0
Cc1cccc(C)c1-n1nnnc1C(c1ccnc2ccccc12)N(CCN(C)C)Cc1ccccc1 (centres undefined),21µM,?,?,21µM,0,?
CCc1c(C(=O)NCCc2cccc(C)c2)[nH]c(C)c1C(C)=O,0,10µM,0,?,?,16µM
CCn1cc[n+](C)c1P(c1ccccc1)c1ccccc1,0,0.013µM,0,0,40µM,0.65µM
CC1=C(C(=O)Nc2ccc(Cl)cc2)C(c2ccccc2C)n2ncc(C(=O)Nc3ccc(C)cc3)c2N1 (centres undefined),-,7.3µM,-,-,0,7.3µM
Cc1noc(-c2nc(-c3ccncc3)no2)n1,-,-,-,-,0,-
CC(NC(=O)COc1ccccc1)C(=O)N1CCN(c2ccccn2)CC1 (centres undefined),-,-,-,-,0,-
COc1ccc(C(=O)CC(C#N)c2ccc3c(c2)OCO3)cc1OC (centres undefined),0,21µM,0,0,?,?
CC[C@H]1OC(=O)[C@H](C)C(=O)[C@H](C)[C@@H](O[C@H]2O[C@H](C)C[C@H](N(C)C)[C@@H]2O)[C@](C)(OC)C[C@@H](C)C(=O)[C@H](C)[C@H]2N(CCCCn3cnc(-c4cccnc4)c3)C(=O)O[C@]12C,-,-,-,-,4.85µM,-
COc1ccc(Cl)cc1C(=O)N1CCC2(CC1)CC(=O)c1ccccc1O2,0,?,?,0,?,?
CCNC(=O)Nc1ccc2c(c1)c(=O)n(C)n2Cc1ccc(Cl)cc1,0,0,0,0,14.1µM,0
CN1CCN(C(=S)c2cn(Cc3ccc(F)cc3)c3ccccc23)CC1,0,?,0,0,0,?
COC(=O)c1c(NC(=O)CN2C(=O)NC3(CCC(C)CC3)C2=O)sc2c1CCC2 (centres undefined),0,16µM,0,0,0,15µM
COc1cc(OC)c2c(-c3cccc(-c4ccc(F)c(Cl)c4)c3)cc(=O)oc2c1,?,23.1µM,0,16.4µM,0,?
CC(=O)c1ccc(OCC(O)COc2ccc(C(C)=O)cc2)cc1,0,0,0,0[9.24 µM],0,0
O=C(Nc1cccc(F)c1)C1CCCN(S(=O)(=O)c2ccccc2)C1 (centres undefined),0,?,0,0,0,18µM
Cc1ccc(C(=O)NNc2ncnc3c2cnn3C)cc1,0,0,0,0,0,0
Cc1ccc(C(=O)N(Cc2cccnc2)Cc2cc3cc(C)ccc3n3nnnc23)cc1,0,?,0,0,0,18µM
CCOC(=O)c1ccc(NC(=O)Cn2cc(C(=O)c3ccc(CC)cc3)c(=O)c3ccc(C)nc32)cc1,-,5.8µM,-,-,0,11.6µM
CC(=O)N1CC(=O)N=C1SCC(=O)Nc1nc(C)c(-c2ccccc2)s1,?,3.26µM,-76.7,?,0,2.91µM
Cc1cc2c(SCC(=O)N3CC[C@@](C)(O)[C@@H](O)C3)ncnc2s1,-,-,-,-,0,-
COc1ccc(CC(=O)NCc2cccc(CNC(=O)Cc3ccc(OC)c(OC)c3)c2)cc1OC,0,0,0,0,0,0
COC(=O)c1ccc(CN2C(=O)[C@@H]3C[C@@H](O)CN3C3(CN(Cc4cccc(OC)c4)C3)C2=O)cc1,-,-,-,-,0,-
SMILES,HT1080-NT tox,TDP1 cell noCPT,IL1B secr inh,HT1080 IDH1KD tx,12-LOX inh,TDP1 cell CPT
COc1ccc2c(c1)O/C(=C\c1ccc(C(C)(C)C)cc1)C2=O,-,-,-,-,0,-
CCCCOc1ccc2c(C)c(CCC(C)C)c(=O)oc2c1,-,-,-,-,0,-
Cc1cc(=O)oc2cc(OCC(=O)N(C)CCOc3ccc(Br)cc3)ccc12,-,-,-,-,0,-
COc1ccc(CN2CC(Oc3ccc(F)cc3C)C2)cc1,-,-,-,-,0,-
COC(=O)NC(NC(=S)Nc1ccc([N+](=O)[O-])cc1)C(Cl)(Cl)Cl (centres undefined),0,7.31µM,0,0,?,7.31µM
Nc1nnc(SCc2ccc(Cl)cc2)s1,0,0,0,0,0,0
CCc1ccc(C(=O)CC2OC(=O)c3c2ccc(OC)c3OC)cc1 (centres undefined),-,-,-,-,0,-
O=C(Nc1nc(-c2ccncc2)cs1)c1ccco1,0,11µM,0,0,0,?
CCCN1C=NS(=O)(=O)c2cc(C(=O)NC(C)c3ccccc3)ccc21 (centres undefined),-,-,-,-,0,-
COCCn1cc(-c2csc(N)n2)c2ccccc21,0,?,0,0,?,0
O=C(NNC(=S)NC(=O)c1ccccc1)c1ccc([N+](=O)[O-])cc1,0,12µM,0,0,?,13µM
CCOc1ccc(C(=O)N2CC(C(=O)NC3CCCCC3)C3(CCOCC3)C2)cc1 (centres undefined),-,-,-,-,0,-
O=C(Nc1ccccc1)c1sc2cc(C(F)(F)F)cnc2c1-c1cccs1,0,11.6µM,0,0,?,13µM
COc1cccc(-c2noc(C3CCCN(C(=O)Cc4ccccc4)C3)n2)c1 (centres undefined),0,18µM,0,0,0,18µM
Cc1ccc(S(=O)(=O)C2(C(=O)NCc3ccc4c(c3)OCO4)CC2)cc1,0,18.4µM,0,0,0,?
O=C1NCCOCCCN(C(=O)NCc2ccccc2)[C@H]2CCC[C@@H]12,-,-,-,-,0,-
Cn1cnnc1-c1nn(C)c2c1CN(C(=O)c1cc3ccccc3[nH]1)CC2,-,-,-,-,0,-
COCc1cc(CN2CCN(C)CC2)c(O)c2ncccc12,?,3.26µM,0,?,0,4.11µM
O=C(NCc1ccco1)C1CCCN1C(=O)Nc1cccc(Cl)c1 (centres undefined),0,0,0,0,?,0
COCCNc1nc(NCCOc2ccccc2Cl)c2sccc2n1,?,16.4µM,0,?,?,13µM
COc1cc2c(cc1OC)C(C)N(C(=O)/C=C/c1cc(OC)c(OC)c(OC)c1)CC2 (centres undefined),0,8.2µM,0,0,0,15µM
COCCNC(=S)N1CCN(c2nc(-c3ccc(Cl)cc3)cs2)CC1,?,?,0,0,0,0
O=C(O)CCn1ncc2cc(OCc3ccc(-c4ccncc4)cc3)ccc21,-,-,-,-,0,-
CCOCC(=O)N1CCN(c2cccc(Cl)c2)CC1,0,?,0,0,0,0
Cc1ccc(-n2ncc3c(NCCC4=CCCCC4)ncnc32)cc1C,-,?,-,-,?,10µM
COc1ccc(S(=O)(=O)N(C)Cc2cnn(C)c2)cc1OC,-,-,-,-,0,-
CCCSc1ccc([C@H]2N[C@@](C)(C(=O)OC)[C@H]3C(=O)N(C)C(=O)[C@@H]23)cc1,0,0,0,0,?,0
COC(=O)CNc1nc(-c2cccnc2)nc2ccccc12,0,0,0,0,0,0
CC(=O)N1CCC(N2CC[C@H](c3nnc(-c4ccco4)o3)C2)CC1,-,-,-,-,0,-
Cc1nnc(SCC(=O)N2N=C(c3ccc(Cl)cc3)CC2c2ccco2)[nH]c1=O (centres undefined),0,?,?,0,?,15µM
